High-throughput results from PubChem BioAssay.
Mtb FBA inh: inhibits M. tuberculosis FBA enzyme | P9WQA3 | AID 588726 | purified M. tuberculosis FBA, fluorescence read-out | inhibition, % at 1 µM | hit rate 2.3% among 360,000; in the data active = inhibition above about 27%;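 also: 0% = vehicle and 100% = reference inhibitor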
GDH-TPI counter: GDH-TPI coupled enzyme inhibition counter-screen. GDH-TPI coupled enzyme counterscreen, NADH absorbance. inhibition, % at 4.8 µM. hit rate 1.2% among 360,000. AID 588335; in the data active = inhibition above about 30%;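 also: 0% = DMSO wells and 100% = wells lacking the enzyme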
Mtb betalactam: beta-lactam sensitization of Mtb H37Rv | M. tuberculosis H37Rv growth with meropenem, percent inhibition | inhibition, % at 25 µM | hit rate 0.27% among 330,000 | AID 434955; call rule not given here;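 also: growth measured after seven days incubation then overnight dye step; 0% = bacteria only wells and 100% = bacteria with antibiotic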
UGM FP inh: inhibitors of M. tuberculosis UDP-galactopyranose mutase; P9WIQ1; purified UGM, fluorescence polarization probe displacement; inhibition, % at 10 µM; hit rate 0.06% among 320,000; in the data active = inhibition above about 10%, passing the limit was not always enough
Target sequence (P9WIQ1 whole entry, looked up): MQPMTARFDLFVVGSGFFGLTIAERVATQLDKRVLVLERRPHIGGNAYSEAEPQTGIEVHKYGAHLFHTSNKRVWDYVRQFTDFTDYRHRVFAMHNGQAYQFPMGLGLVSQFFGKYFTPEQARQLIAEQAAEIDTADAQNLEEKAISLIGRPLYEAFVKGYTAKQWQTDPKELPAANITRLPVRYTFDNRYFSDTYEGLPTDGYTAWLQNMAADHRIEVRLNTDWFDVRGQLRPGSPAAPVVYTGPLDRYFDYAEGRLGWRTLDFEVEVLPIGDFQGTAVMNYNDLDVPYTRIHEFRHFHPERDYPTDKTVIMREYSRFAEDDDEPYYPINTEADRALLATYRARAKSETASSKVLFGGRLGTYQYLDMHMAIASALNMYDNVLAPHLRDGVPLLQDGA
FadD28 FP inh: M. tuberculosis FadD28 bisubstrate binding inhibition; FadD28 bisubstrate probe binding, fluorescence polarization; inhibition, % at 12.5 µM; hit rate 0.22% among 360,000; in the data active = inhibition above about 8.5%, passing the limit was not always enough
Rv3671c protease: inhibitors of M. tuberculosis serine protease Rv3671c; P9WHR9; hit rate 0.048% among 320,000; inhibition, % at 5.96 µM; AID 2606; in the data active = inhibition above about 38%;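 also: extracellular domain of Rv3671c used as enzyme; 0% = enzyme with DMSO and 100% = no enzyme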
The depositor's hits bear a star; x = no result given; + = active, no number. Compounds with a hit are over-represented: about 3.7% of the library has one in this group of screens.

SMILES | Mtb FBA inh | GDH-TPI counter | Mtb betalactam | UGM FP inh | FadD28 FP inh | Rv3671c protease
O=c1[nH]c2ccccc2nc1/C=C/c1ccc(F)cc1 | 9 | 8 | 4 | 0 | -6 | -15
O=C(Nc1nc2nccc(-c3ccccc3)n2n1)C(Cl)(Cl)Cl | 173* | 21 | -1 | 2 | 0 | -6
Cc1ccccc1NC(=O)c1cnc2ccccn2c1=O | 0 | 10 | 12 | 2 | -3 | 3
CC(Oc1ccc(Cl)cc1Cl)C(=O)NCc1ccncc1 (configuration not stated) | 0 | 8 | 44 | 2 | 0 | 8
O=C(NCC1CCCO1)c1cc(-c2ccco2)nc2ccccc12 (configuration not stated) | 183* | 28 | 0 | 0 | -3 | 2
COc1ccc(Cc2nc3ccc(C(=O)NCCc4ncccc4C)cc3o2)cc1OC | -1 | 10 | x | x | -4 | x
CC(=O)c1cc2c(cc1NC(=O)Cc1ccsc1)OCO2 | 5 | 0 | -15 | -2 | -4 | -15
NC(c1ccccc1)c1cccs1 (configuration not stated) | 2 | x | x | x | -2 | x
CC(=O)c1ccc(Nc2c3c(nc4ccccc24)CCCC3)cc1 | 3 | 37* | 33 | 0 | -2 | -12
CN1/C(=C\C=C(C#N)C#N)C(C)(C)c2ccccc21 | -4 | 9 | -3 | 72* | -2 | 2
NS(=O)(=O)c1ccc(NC(=S)Nc2ccc(S(=O)(=O)Nc3nccs3)cc2)cc1 | 2 | x | x | x | 0 | x
CCCOc1cccc(-c2nnc(NC(=O)c3ccco3)s2)c1 | 10 | 49* | -2 | 1 | -1 | -1
CC1(C)CC(=O)C2=C(C1)c1c(ccc3ccccc13)NC2c1ccc(C(=O)O)cc1 (configuration not stated) | + | 6 | 10 | -2 | -2 | -1
CC(C)c1nc(NCCO)c(C#N)c2c1CCCC2 | 16 | 39* | 5 | 2 | -2 | 1
Cc1ccc(C)c(NCCCCCCCC(=O)O)c1 | -3 | x | x | x | -4 | x
Cc1ccsc1/C=N/NC(=O)c1nnn(-c2nonc2N)c1CN(C)c1ccccc1 | 2 | 37* | 2 | -1 | -7 | -9
COc1ccc(NS(=O)(=O)c2ccc(C(=O)N(C)Cc3ccc(C)o3)cc2)cc1 | -1 | -3 | 2 | 0 | -6 | 2
Cc1nc2c(C(=O)NCc3ccco3)cnn2c(C)c1Cc1ccc(F)cc1Cl | 26 | 6 | 6 | -1 | 2 | 1
Cc1cccc2c1-c1sc(C(=O)NCCCN3CCCC(C)C3)cc1CO2 (configuration not stated) | + | 22 | 4 | -2 | -14 | -15
COc1ccc2c(-c3ccc(S(N)(=O)=O)cc3)c(-c3ccc(S(C)(=O)=O)cc3)sc2c1 | + | 12 | -4 | x | 0 | -16
CC(=O)c1ccc(-c2ccc(C(=O)NC3CC(C)(C)NC(C)(C)C3)o2)cc1 | 180* | 44* | -14 | -1 | 0 | 3
CN1/C(=C\C=N\NC(=O)c2ccccc2Br)C(C)(C)c2ccccc21 | -1 | 5 | 28 | x | 1 | -25
Cn1nc(C(=O)Nc2cc(Cl)ccc2N2CCCC2)c2ccccc2c1=O | 0 | 5 | 3 | 17* | -3 | -13
N#C/C(=C/Nc1ccccc1)c1ccsc1 | -2 | 34* | 4 | 1 | 0 | 0
CCC(C)N(CC(=O)Nc1cccc(C)c1C)C(=O)CCl (configuration not stated) | 5 | 0 | 86 | -1 | -2 | -2
SMILES | Mtb FBA inh | GDH-TPI counter | Mtb betalactam | UGM FP inh | FadD28 FP inh | Rv3671c protease
O=C(NCc1cccs1)c1cc2ccccc2o1 | -3 | -6 | -3 | 3 | -2 | 4
C/C(N)=C(/C#N)C(=O)COC(=O)c1ccccc1O | -3 | -1 | -2 | 0 | 1 | -1
O=C(N/N=C/c1cn(Cc2cccc(F)c2)c2ccccc12)c1cc(O)cc(O)c1 | 1 | 25 | 2 | -1 | 17* | x
COc1ccc(-c2cc(C(=O)N3CC(C)CC(C)C3)c3ccccc3n2)cc1 (configuration not stated) | 50* | 13 | -15 | 0 | -1 | -16
C/C(=N\NC(=O)c1cc(-c2cccc(OC(C)C)c2)nc2ccccc12)c1cccnc1 | 2 | 10 | 10 | -1 | -4 | x
COc1ccc(OC)c(NC(=O)CCNC(=O)N2CC(=O)Nc3ccccc32)c1 | 3 | 7 | x | x | -2 | x
CCN(CC(=O)Nc1c(F)cccc1F)C(=O)Cc1ccccc1 | -2 | -6 | -2 | 2 | 9.7* | -1
Cc1c(/C=N/NC(=O)c2ccc(Br)o2)cnn1C | 127* | 9 | -6 | 3 | -2 | 1
COC(=O)C1(C#N)C(c2ccccc2)C1(C(=O)OC)C(=O)OC (configuration not stated) | 2 | -7 | -6 | -1 | -3 | -13
Cc1cccc(N2CCN(C(=O)COc3ccc4ccc(=O)oc4c3)CC2)c1C | 1 | -6 | 68 | 2 | -3 | -6
